# Test results as given in publication PMC8222333, “AsCas12a ultra nuclease facilitates the rapid generation of therapeutic cell medicines”.
# Positions count from the first letter of the chain named.
# B1: TCGG (dsDNA)
# DNA 1: GCTATCTAGTGCTCAGTACGCACTGTCGGAGGAAACTTCTGGCAGGACCAGGTCATGAGATCGGAAGAGCACACGTCTGAACTCCAGTCA
# DNA 2: TGACTGGAGTTCAGACGTGTGCTCTTCCGATCTCATGACCTGGTCCTGCCAGAAGTTTCCTCCGACAGTGCGTACTGAGCACTAGATAGC
# RNA: AAUUUCUACUCUUGUAGAUAGGAAACUUCUGGCAGGACC
# B2: TGCA (dsDNA)
# DNA 1: B1 DNA 1 with C27G, G28C, G29A
# DNA 2: B1 DNA 2 with C62T, C63G, G64C
# RNA: B1 RNA
# B3: TGCC (dsDNA)
# DNA 1: B1 DNA 1 with C27G, G28C, G29C
# DNA 2: B1 DNA 2 with C62G, C63G, G64C
# RNA: B1 RNA
# B4: AAAA (dsDNA)
# DNA 1: B1 DNA 1 with T26A, C27A, G28A, G29A
# DNA 2: B1 DNA 2 with C62T, C63T, G64T, A65T
# RNA: B1 RNA
# B5: AAAC (dsDNA)
# DNA 1: B1 DNA 1 with T26A, C27A, G28A, G29C
# DNA 2: B1 DNA 2 with C62G, C63T, G64T, A65T
# RNA: B1 RNA
# B6: AAAG (dsDNA)
# DNA 1: B1 DNA 1 with T26A, C27A, G28A
# DNA 2: B1 DNA 2 with C63T, G64T, A65T
# RNA: B1 RNA
# B7: AACA (dsDNA)
# DNA 1: B1 DNA 1 with T26A, C27A, G28C, G29A
# DNA 2: B1 DNA 2 with C62T, C63G, G64T, A65T
# RNA: B1 RNA
# B8: AACC (dsDNA)
# DNA 1: B1 DNA 1 with T26A, C27A, G28C, G29C
# DNA 2: B1 DNA 2 with C62G, C63G, G64T, A65T
# RNA: B1 RNA
# B9: AACG (dsDNA)
# DNA 1: B1 DNA 1 with T26A, C27A, G28C
# DNA 2: B1 DNA 2 with C63G, G64T, A65T
# RNA: B1 RNA
# B10: AACT (dsDNA)
# DNA 1: B1 DNA 1 with T26A, C27A, G28C, G29T
# DNA 2: B1 DNA 2 with C62A, C63G, G64T, A65T
# RNA: B1 RNA
# B11: AAGA (dsDNA)
# DNA 1: B1 DNA 1 with T26A, C27A, G29A
# DNA 2: B1 DNA 2 with C62T, G64T, A65T
# RNA: B1 RNA
# B12: AAGG (dsDNA)
# DNA 1: B1 DNA 1 with T26A, C27A
# DNA 2: B1 DNA 2 with G64T, A65T
# RNA: B1 RNA
# B13: AAGT (dsDNA)
# DNA 1: B1 DNA 1 with T26A, C27A, G29T
# DNA 2: B1 DNA 2 with C62A, G64T, A65T
# RNA: B1 RNA
# B14: ACAA (dsDNA)
# DNA 1: B1 DNA 1 with T26A, G28A, G29A
# DNA 2: B1 DNA 2 with C62T, C63T, A65T
# RNA: B1 RNA
# B15: ACAC (dsDNA)
# DNA 1: B1 DNA 1 with T26A, G28A, G29C
# DNA 2: B1 DNA 2 with C62G, C63T, A65T
# RNA: B1 RNA
# B16: ACAG (dsDNA)
# DNA 1: B1 DNA 1 with T26A, G28A
# DNA 2: B1 DNA 2 with C63T, A65T
# RNA: B1 RNA
# B17: ACCC (dsDNA)
# DNA 1: B1 DNA 1 with T26A, G28C, G29C
# DNA 2: B1 DNA 2 with C62G, C63G, A65T
# RNA: B1 RNA
# Molecular target: dAsCas12a E174R (Acidaminococcus sp., UniProt U2UMQ6 1-1307, E174R;D908A;E993A;D1235A)
# Experiment: Spec-seq (native PAGE EMSA with sequencing of bound and unbound); 25 mM Tris-HCl pH 7.4, 150 mM KCl, 5 mM MgCl2, 10% glycerol, 1 mM DTT, 40 ng/uL salmon sperm DNA; 400 nM Cas12a, 480 nM crRNA, 50 nM library, 37 C 1 h; native PAGE at room temperature; high values mean tight binding
# Settings: protein: recombinant
# 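Further: relative affinity from the bound to unbound sequence frequency ratio in Spec-seq.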
row,Binder,binding signal [lnKA]
1,B1,-8.87
2,B2,-8.93
3,B3,-8.73

# Molecular target: dAsCas12a S542R (Acidaminococcus sp., UniProt U2UMQ6 1-1307, S542R;D908A;E993A;D1235A)
# Experiment: as above
# Settings: protein: recombinant
row,Binder,binding signal [lnKA]
1,B1,-8.02
2,B2,-8.02
3,B3,-7.76
4,B4,-8.41
5,B5,-8.48
6,B6,-8.45
7,B7,-8.12
8,B8,-7.9
9,B9,-8.29
10,B10,-8.54
11,B11,-8.52
12,B12,-8.67
13,B13,-8.46
14,B14,-8.6
15,B15,-8.48
16,B16,-8.64
17,B17,-5.2

# Molecular target: d-enCas12a (Acidaminococcus sp., UniProt U2UMQ6 1-1307, E174R;S542R;K548R;D908A;E993A;D1235A)
# Experiment: as above
# Settings: protein: recombinant
row,Binder,binding signal [lnKA]
1,B1,-5.8
2,B2,-2
3,B3,-1.44
4,B4,-5.66
5,B5,-5.25
6,B6,-5.7
7,B7,-2.72
8,B8,-2.33
9,B9,-4.8
10,B10,-4.69
11,B11,-5.74
12,B12,-5.8
13,B13,-5.71
14,B14,-5.98
15,B15,-5.72
16,B16,-5.79
17,B17,-2.44

# Molecular target: d-enCas12a-Ultra (Acidaminococcus sp., UniProt U2UMQ6 1-1307, E174R;S542R;K548R;M537R;F870L;D908A;E993A;D1235A)
# Experiment: as above
# Settings: protein: recombinant
row,Binder,binding signal [lnKA]
1,B1,-3.45
2,B2,-0.483
3,B3,-0.407
4,B4,-3.17
5,B5,-2.57
6,B6,-3.44
7,B7,-0.706
8,B8,-0.621
9,B9,-2.04
10,B10,-1.81
11,B11,-3.38
12,B12,-3.49
13,B13,-3.41
14,B14,-3.44
15,B15,-3.38
16,B16,-3.45
17,B17,-0.482
